Assay [1] can be described thus: qHTS assay to identify small molecule HDAC inhibitors (AID 1259364). Further: top concentration of the series differs between compounds; nearly all actives have a fitted effect of over 45% in size. The essentials:
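Endogenous HDAC class I/II activity was measured in wild-type HCT-116 cells by HDAC-Glo luminescence after 2 h compound treatment.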
In general terms: Quantitative high-throughput screening tests each substance at several concentrations.

Assay [2] is described as follows: qHTS assay to identify small molecule HDAC inhibitors - cell viability counter screen (AID 1259365). Further: series mostly up to about 92 µM; nearly all actives have a fitted effect of over 50% in size. In short, it runs like this: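 Following a 2hr exposure of overnight-plated wild-type HCT-116 cells to DMSO-delivered compounds, CellTiter-Glo was added and luminescence recorded after 30min at room temperature.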
Assay [3] in a line: qHTS assay to identify small molecule agonists of the sonic hedgehog signaling (Shh) pathway - cell viability counter screen (AID 1259366). Further: nearly all actives have a fitted effect of over 50% in size. The essentials: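 After a 4hr attachment at 37C, NIH/3T3 cells bearing an integrated Gli1-driven luciferase reporter were dosed with compounds. Treatment lasted 24hr, with the final hour including CellTiter-Fluor for a fluorescence viability measurement.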

Assay [4] can be described thus: qHTS assay to identify small molecule antagonists of the sonic hedgehog signaling (Shh) pathway - cell viability counter screen (AID 1259367). Further: nearly all actives have a fitted effect of over 55% in size. In short, it runs like this:
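Seed 3T3 Gli1-Luc cells at 2,000 per well; incubate 4 hr; add compound in DMSO, then conditioned medium; incubate at 37C with 5% CO2; add CellTiter-Fluor after 23 hr; read fluorescence 1 hr later.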

Assay [5] in a line: qHTS assay to identify small molecule agonists of the sonic hedgehog signaling (Shh) pathway (AID 1259368; calls by dose curve;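 further: NIH/3T3-derived 3T3Gli1-Luc cells carrying a stable Gli1-driven firefly luciferase reporter; series mostly up to about 92 µM; nearly all actives have a fitted effect of over 15% in size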). The essentials: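 Luminescent signal was taken as a measure of Gli1-controlled luciferase expression in stably transfected NIH/3T3-derived cells that had been treated for 24 hr with compounds delivered in DMSO.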
Assay [6] is described as follows: qHTS assay to identify small molecule agonists of the androgen receptor (AR) signaling pathway in the presence of an antagonist - cell viability counter screen (AID 1259379).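 Further: MDA-kb2 human breast cancer cells carrying an MMTV luciferase reporter; series mostly up to about 92 µM; nearly all actives have a fitted effect of over 25% in size.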 In short, it runs like this: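 In MDA-kb2 cells (human breast carcinoma, MMTV-luciferase), compounds at 15 concentrations plus 3.0uM nilutamide; 16 hr, 37C, 0% CO2; CellTiter-Fluor fluorescence read for viability.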

Assay [7] is described as follows: qHTS assay to identify small molecule antagonists of the estrogen receptor beta (ER-beta) signaling pathway - cell viability counter screen (AID 1259382). Further: nearly all actives have a fitted effect of over 55% in size. Further: potency means the concentration at half of the fitted maximal effect. The essentials:
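Tox21 10K library tested in qHTS format on ER-beta-bla HEK293T cells stimulated with 1nM E2; 16 hr treatment at 37C. Same-well CellTiter-Glo luminescence served as the cell viability measure.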

Assay [8] in a line: qHTS assay to identify small molecule agonists or antagonists of the thyroid stimulating hormone receptor (TSHR) signaling pathway - wild type cell line counter screen (AID 1259384; calls by dose curve). In short, it runs like this: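 Wild-type Hek293 cells, 800/well, 18 h at 37C, then compound with Ro20-1724 for 30 min RT. cAMP by HTRF (cAMP-d2/anti-cAMP cryptate), 1 h RT, fluorescence read. 15 concentrations, triplicates.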

Assay [9] has as its target Thyrotropin receptor (Homo sapiens) (UniProt P16473). Kind of assay: qHTS assay to identify small molecule antagonists of the thyroid stimulating hormone receptor (TSHR) signaling pathway (AID 1259385; calls by dose curve; further: nearly all actives have a fitted effect of over 20% in size). The essentials:
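TSHR-HEK293 cells (800/well) plated 18 h, then compounds with Ro20-1724 and TSH at 1.5 ng/mL final, 30 min at room temperature. cAMP quantified by HTRF (cAMP-d2/anti-cAMP-cryptate, 1 h); 15 concentrations in triplicate.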

Assay [10] in a line: qHTS assay to identify small molecule agonists of the estrogen receptor alpha (ER-alpha) signaling pathway in the presence of an antagonist - cell viability counter screen (AID 1259386).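 Further: series mostly up to about 92 µM; cells exposed to compounds for 22 h at 37 °C before the viability read; nearly all actives have a fitted effect of over 30% in size.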 The essentials:
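Fluorescent CellTiter-Fluor viability signal from VM7Luc4E2 cells, with the reagent added during the final hour of a 22hr compound exposure at 37C in the presence of 10.0nM ICI-182,780.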

Assay [11] has as its target Progesterone receptor (Homo sapiens) (UniProt P06401). Put plainly: qHTS assay to identify small molecule agonists of the progesterone receptor (PR) signaling pathway (AID 1346784; calls by dose curve; further: nearly all actives have a fitted effect of over 30% in size). In short, it runs like this:
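Using charcoal-stripped serum (2%) to limit endogenous steroids, PR-UAS-bla HEK 293T cells received compounds for 16 hr at 37C after 6 hr plating; beta-lactamase FRET fluorescence was recorded following 2 hr substrate loading at room temperature.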

For assay [12] the target is unchanged. Put plainly: qHTS assay to identify small molecule antagonists of the progesterone receptor (PR) signaling pathway (AID 1346795; active means well fitted inhibition curve with a large enough effect in the signal ratio in the repeat runs, not every such curve was filed as active; the % refers to the signal ratio; further: potency means the concentration at half of the fitted maximal effect). In short, it runs like this: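 Inhibition of R5020-induced (1 nM final) beta-lactamase reporter signal in PR-UAS-bla HEK293T cells was scored by FRET fluorescence after overnight (16 hr) compound treatment.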
Assay [13] is described as follows: qHTS assay to identify small molecule antagonists of the sonic hedgehog signaling (Shh) pathway (AID 1259369; calls by dose curve; further: nearly all actives have a fitted effect of over 45% in size; further: potency means the concentration at half of the fitted maximal effect). The essentials: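 Screening used 3T3Gli1-Luc cells at 2,000 per well, compounds delivered in DMSO, and conditioned medium as agonist stimulus; plates incubated 24hr at 37 C and 5% CO2 before a 30min luciferase step.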
Assay [14] can be described thus: qHTS assay to identify small molecule agonists of the estrogen receptor beta (ER-beta) signaling pathway - cell viability counter screen (AID 1259380). Further: nearly all actives have a fitted effect of over 30% in size. Further: potency means the concentration at half of the fitted maximal effect. The essentials:
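Viability of ER-beta-UAS-bla HEK293T cells was determined by CellTiter-Glo luminescence following 16 hr treatment with test compounds at 37C.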

Assay [15] addresses Androgen receptor (Homo sapiens) (UniProt P10275). Put plainly: qHTS assay to identify small molecule agonists of the androgen receptor (AR) signaling pathway in the presence of an antagonist (AID 1259381; calls by dose curve; further: nearly all actives have a fitted effect of over 15% in size). The essentials:
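Here, 15-concentration compound series were pin-transferred onto MDA-kb2 MMTV-luciferase cells already dosed with nilutamide (3.0uM final). After 16hr at 37C, ONE-Glo was added and luminescence read 30min later at room temperature.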

Assay [16] concerns the target Estrogen receptor beta (Homo sapiens) (UniProt Q92731). Put plainly: qHTS assay to identify small molecule agonists of the estrogen receptor beta (ER-beta) signaling pathway (AID 1259377; active means well fitted activation curve with a large enough effect in the signal ratio in the repeat runs, not every such curve was filed as active; the % refers to the signal ratio; further: potency means the concentration at half of the fitted maximal effect). In short, it runs like this:
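In HEK293T cells bearing a UAS-beta-lactamase reporter under ER-beta control, DMSO-delivered compounds were incubated for 16 hr at 37C. Activity was detected as fluorescence 2 hours after LiveBLAzer B/G FRET substrate addition.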

For assay [17] the target is unchanged. Kind of assay: qHTS assay to identify small molecule antagonists of the estrogen receptor beta (ER-beta) signaling pathway (AID 1259378; active means well fitted inhibition curve with a large enough effect in the signal ratio in the repeat runs, not every such curve was filed as active; the % refers to the signal ratio). The essentials:
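ER-beta-UAS-bla HEK293T cells in 2% charcoal-stripped FBS medium treated with compound plus 1nM final 17-beta-estradiol for 16 hr at 37C. Beta-lactamase reporter read by FRET substrate fluorescence after 2 hours at room temperature.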

A short description of assay [18]: qHTS assay to identify small molecule phospholipidosis (PLD) inducers (AID 1259344; active means well fitted curve in the direction sought with a large enough effect; an effect the other way counts as inactive or inconclusive). In short, it runs like this: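 Quantitative HTS in HepG2: compound plus LipidTOX Red dye for 24 h, paraformaldehyde fixation with Hoechst 33342, widefield high-content imaging; amiodarone as positive and DMSO as negative control.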

Each structure is given as a SMILES string. Several values for one entry are separate records, joined by “and”; a condition that tells them apart may be missing. Identical values can stand only once. Records with an inconclusive call do not appear. More than one record can exist for a structure, and the calls need not agree. Activity calls are given as the source filed them. Unless noted, the call rests on the fitted dose curve; in most records, active means well fitted curve in the direction sought with a large enough effect in the repeat runs; inconclusive means weak or mixed curves; inactive means no such curve, though single readings can be large; an effect the other way counts as inactive or inconclusive.

Chain of Thyrotropin receptor (Homo sapiens) (P16473 whole entry, looked up): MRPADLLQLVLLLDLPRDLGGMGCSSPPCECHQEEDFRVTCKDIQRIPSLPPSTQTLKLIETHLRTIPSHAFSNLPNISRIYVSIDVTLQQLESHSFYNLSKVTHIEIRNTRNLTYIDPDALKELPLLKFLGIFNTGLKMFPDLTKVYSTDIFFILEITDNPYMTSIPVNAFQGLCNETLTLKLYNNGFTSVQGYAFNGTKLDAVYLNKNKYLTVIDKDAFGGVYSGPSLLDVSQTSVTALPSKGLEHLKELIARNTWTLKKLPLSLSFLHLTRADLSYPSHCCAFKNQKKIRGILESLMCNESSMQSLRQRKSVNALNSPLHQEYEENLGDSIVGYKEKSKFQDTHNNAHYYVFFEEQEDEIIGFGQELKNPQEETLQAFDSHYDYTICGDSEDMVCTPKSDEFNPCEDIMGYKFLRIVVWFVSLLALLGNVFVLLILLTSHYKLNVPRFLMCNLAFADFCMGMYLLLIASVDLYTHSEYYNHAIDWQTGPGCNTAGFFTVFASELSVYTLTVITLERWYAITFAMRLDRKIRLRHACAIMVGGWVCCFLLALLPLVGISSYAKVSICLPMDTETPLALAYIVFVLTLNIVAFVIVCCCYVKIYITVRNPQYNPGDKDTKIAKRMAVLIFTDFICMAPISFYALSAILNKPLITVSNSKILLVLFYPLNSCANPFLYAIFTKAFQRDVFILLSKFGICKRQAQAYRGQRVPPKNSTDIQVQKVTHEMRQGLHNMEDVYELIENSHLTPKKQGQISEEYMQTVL
Chain of Progesterone receptor (Homo sapiens) (P06401 whole entry, looked up): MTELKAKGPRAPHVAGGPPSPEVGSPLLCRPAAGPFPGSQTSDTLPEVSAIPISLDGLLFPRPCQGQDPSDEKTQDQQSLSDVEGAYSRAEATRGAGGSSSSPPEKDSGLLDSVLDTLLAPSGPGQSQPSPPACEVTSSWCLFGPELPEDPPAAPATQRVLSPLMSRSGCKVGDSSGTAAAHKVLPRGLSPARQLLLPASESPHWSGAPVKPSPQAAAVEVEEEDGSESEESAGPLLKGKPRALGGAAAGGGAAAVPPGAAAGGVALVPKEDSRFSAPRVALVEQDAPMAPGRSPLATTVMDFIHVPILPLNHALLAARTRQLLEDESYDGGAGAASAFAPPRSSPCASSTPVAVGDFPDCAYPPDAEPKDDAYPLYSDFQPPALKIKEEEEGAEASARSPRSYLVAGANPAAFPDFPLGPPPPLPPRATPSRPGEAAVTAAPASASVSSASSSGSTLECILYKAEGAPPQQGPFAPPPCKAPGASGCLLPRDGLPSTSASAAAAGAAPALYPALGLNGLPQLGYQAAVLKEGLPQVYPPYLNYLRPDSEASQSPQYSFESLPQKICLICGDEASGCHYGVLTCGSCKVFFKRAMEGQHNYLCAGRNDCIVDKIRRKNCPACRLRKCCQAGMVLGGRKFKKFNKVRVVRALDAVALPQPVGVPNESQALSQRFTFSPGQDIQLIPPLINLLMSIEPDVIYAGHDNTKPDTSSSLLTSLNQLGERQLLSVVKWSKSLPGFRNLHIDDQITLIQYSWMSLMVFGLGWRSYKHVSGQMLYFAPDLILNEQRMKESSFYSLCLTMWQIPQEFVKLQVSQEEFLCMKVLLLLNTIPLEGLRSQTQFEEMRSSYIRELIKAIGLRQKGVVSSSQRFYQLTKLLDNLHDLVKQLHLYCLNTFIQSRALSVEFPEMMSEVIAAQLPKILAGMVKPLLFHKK
Chain of Estrogen receptor beta (Homo sapiens) (Q92731 whole entry, looked up): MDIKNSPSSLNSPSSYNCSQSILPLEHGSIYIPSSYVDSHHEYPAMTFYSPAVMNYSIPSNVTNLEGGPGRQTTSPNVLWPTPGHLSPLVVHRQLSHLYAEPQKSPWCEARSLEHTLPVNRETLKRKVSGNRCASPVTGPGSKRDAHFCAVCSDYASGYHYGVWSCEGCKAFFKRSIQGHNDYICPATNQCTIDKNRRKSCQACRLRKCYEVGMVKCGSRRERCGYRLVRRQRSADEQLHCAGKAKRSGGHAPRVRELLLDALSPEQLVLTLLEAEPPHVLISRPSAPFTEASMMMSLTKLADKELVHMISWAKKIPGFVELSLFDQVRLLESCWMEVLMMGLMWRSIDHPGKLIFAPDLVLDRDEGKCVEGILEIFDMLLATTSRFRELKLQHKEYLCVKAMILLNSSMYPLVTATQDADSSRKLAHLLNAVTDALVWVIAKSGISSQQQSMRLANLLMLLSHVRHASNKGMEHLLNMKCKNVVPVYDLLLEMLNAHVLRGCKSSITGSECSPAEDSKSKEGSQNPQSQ
Chain of Androgen receptor (Homo sapiens) (P10275 whole entry, looked up): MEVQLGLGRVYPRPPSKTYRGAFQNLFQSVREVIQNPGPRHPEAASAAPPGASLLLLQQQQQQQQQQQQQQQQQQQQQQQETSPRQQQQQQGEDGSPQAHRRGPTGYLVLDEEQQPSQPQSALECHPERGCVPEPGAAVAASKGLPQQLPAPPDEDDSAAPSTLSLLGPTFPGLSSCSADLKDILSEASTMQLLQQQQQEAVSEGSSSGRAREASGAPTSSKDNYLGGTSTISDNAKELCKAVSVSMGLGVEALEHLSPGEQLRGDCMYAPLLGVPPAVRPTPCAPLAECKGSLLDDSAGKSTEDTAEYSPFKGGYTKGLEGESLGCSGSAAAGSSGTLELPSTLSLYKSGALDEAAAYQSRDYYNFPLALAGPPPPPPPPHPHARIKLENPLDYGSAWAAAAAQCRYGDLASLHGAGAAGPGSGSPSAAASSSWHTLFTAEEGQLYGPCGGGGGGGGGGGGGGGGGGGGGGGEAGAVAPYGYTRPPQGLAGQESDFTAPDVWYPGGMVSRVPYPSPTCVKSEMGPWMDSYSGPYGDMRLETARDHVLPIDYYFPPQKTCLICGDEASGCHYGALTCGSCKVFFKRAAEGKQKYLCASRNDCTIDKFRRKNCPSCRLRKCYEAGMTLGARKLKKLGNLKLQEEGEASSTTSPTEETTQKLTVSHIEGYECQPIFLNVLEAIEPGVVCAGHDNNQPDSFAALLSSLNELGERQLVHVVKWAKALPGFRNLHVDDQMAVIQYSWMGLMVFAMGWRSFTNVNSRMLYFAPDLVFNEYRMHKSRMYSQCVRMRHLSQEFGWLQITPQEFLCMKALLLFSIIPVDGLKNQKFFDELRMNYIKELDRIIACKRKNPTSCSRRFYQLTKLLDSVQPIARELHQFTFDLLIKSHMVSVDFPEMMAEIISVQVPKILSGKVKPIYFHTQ

Turning to `CC(C)(C)C(O)(CCc1ccc(Cl)cc1)Cn1cncn1` (centres undefined), the Potency entry in assay [1], in assay [3], in [4], in assay [7] and in [9] was “inactive” in each case. Also, the compound was classed as inactive in assay [2], in [5], in assay [6], in [8], in [10] and in assay [11]. The Potency in assay [12] was 17.4 µM (active) and 24.3 µM (active).

As to `Nc1ccc(Cc2ccc(N)cc2)cc1`, the Potency result in assay [1], in assay [3], in assay [4], in [13], in assay [7] and in assay [9] was “inactive” throughout. For the same compound, the Potency entry in assay [12] was “inactive”. Besides, the outcome in assay [2], in [5], in [6], in assay [8], in assay [10] and in assay [11] was inactive.

Consider `O=c1ccc(=O)[nH][nH]1`, for which the Potency entry in assay [1], in assay [3], in assay [4], in assay [14], in [7] and in [9] was “inactive” each time. Further, the Potency entry in assay [12] is “inactive”. The compound was called inactive in assay [2], in [5], in assay [6], in assay [15], in [8] and in assay [10]. Further, the compound was classed as inactive in [11].

In the case of `CCC[N+](=O)[O-]`, the Potency result in assay [1], in [3], in [4], in assay [13], in [16] and in assay [9] was “inactive” each time. Besides, the outcome in assay [2], in [5], in assay [17], in assay [6], in assay [8] and in assay [10] was inactive. For the same compound, the Potency was 8.48 µM (active) and inactive in [14]; 23.9 µM (active) and inactive in assay [7]; 8.48 µM (active) and inactive in [12].

`O=[N+]([O-])c1ccc(Oc2ccc(Cl)cc2Cl)cc1`: the Potency result in assay [1], in assay [3], in assay [4], in [13], in [14] and in assay [7] was “inactive” throughout. The Potency result in [9] was “inactive”. Moreover, the outcome in assay [2], in assay [5], in [17], in assay [6], in assay [8] and in assay [10] was inactive. The outcome in [11] was inactive. Further, the Potency in assay [16] is 61.4 µM (active) and inactive; in [12], 15.4 µM (active) and 9.69 µM (active).

Turning to `c1ccc2c(c1)Oc1ccccc1O2`, the Potency entry in [1], in assay [3], in assay [4], in assay [13], in [14] and in [7] was “inactive” in each case. Besides, the Potency entry in [9] and in assay [12] was “inactive” each time. Also, the compound was classed as inactive in assay [2], in assay [5], in assay [6], in [8], in [10] and in assay [11].

For the compound `CC(C)C#N`, the Potency result in assay [1], in assay [3], in [4], in assay [14], in [7] and in assay [9] was “inactive” in each case. For the same compound, the Potency entry in assay [12] is “inactive”. Moreover, the result in [2], in assay [5], in [6], in assay [8], in [10] and in assay [11] was inactive.

Take `COC(=O)c1ccccc1N`: the Potency result in assay [1], in [3], in [4], in assay [13], in assay [16] and in assay [14] was “inactive” in each case. The Potency entry in assay [7], in [9] and in assay [12] was “inactive” throughout. The call in assay [2], in assay [5], in [17], in assay [6], in assay [8] and in assay [10] was inactive. Further, in assay [11], the call was inactive.

`CN1C(=O)CN=C(c2ccccc2)c2cc(Cl)ccc21`: the compound was called inactive in assay [18], in assay [2], in assay [5], in [6], in [8] and in assay [10]. Further, the result in assay [11] was inactive. For the same compound, the Potency entry in assay [1], in assay [3], in assay [4], in assay [14], in [7] and in assay [9] was “inactive” in each case. In assay [13], the Potency was 4.39 µM (active).

On to `NCC(O)c1ccc(O)cc1` (centres undefined), for which the result in assay [18], in assay [2], in assay [5], in assay [17], in assay [6] and in [8] was inactive. In addition, the result in assay [10] and in [11] was inactive. The Potency result in [1], in [3], in assay [4], in assay [13], in [16] and in assay [14] was “inactive” each time. Moreover, the Potency result in assay [7], in assay [9] and in [12] was “inactive” each time.

For the origin of these results see PubChem BioAssay (Tox21).
